Assay results taken from PubChem BioAssay (NCI).
The panel holds about 79,000 compounds, 15% with a hit somewhere; the sample as a whole holds those more often. Cut-off read from the data, not from the text of the source: active = growth inhibition above about 70%; inactive = the rest.

Tests used:
[1] = NCI Yeast Anticancer Drug Screen. Data for the rad50 strain (AID 155);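 note: 0% = growth of vehicle-only cultures of the same strain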; conditions: S. cerevisiae rad50 strain growth inhibition; at 50.0 µM; stronger effect = higher value
Outline: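 Cells are treated with compound, grown, and their growth is then scored against vehicle-only cultures of the same repair-deficient yeast strain.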

[2] = NCI Yeast Anticancer Drug Screen. Data for the mec2-1 strain (AID 157); conditions: S. cerevisiae mec2-1 strain, at 50.0 µM, stronger effect = higher value
Outline: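 Yeast mec2-1 mutant treated with compound. Readout: growth inhibition vs vehicle controls.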

[3] = NCI Yeast Anticancer Drug Screen. Data for the sgs1 mgt1 strain (AID 161);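 note: 0% = growth of cultures given vehicle only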; conditions: S. cerevisiae sgs1 mgt1 strain, at 50.0 µM, stronger effect = higher value
Outline: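 Mutant yeast exposed to compound; growth scored against vehicle-only wells.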

[4] = NCI Yeast Anticancer Drug Screen. Data for the cln2 rad14 strain (AID 165);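 note: 0% = growth equal to vehicle treated cultures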; conditions: S. cerevisiae cln2 rad14 strain, at 50.0 µM, stronger effect = higher value
Outline: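 cln2 rad14 yeast strain; compound exposure; growth inhibition read vs vehicle controls.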

[5] = NCI Yeast Anticancer Drug Screen. Data for the bub3 strain (AID 167); conditions: S. cerevisiae bub3 mutant strain, at 50.0 µM, stronger effect = higher value
Outline: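 Part of a panel of yeast mutants defective in DNA damage repair or cell cycle regulation. Each strain is grown with compound, and inhibition is calculated relative to solvent-treated cultures.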

[6] = NCI Yeast Anticancer Drug Screen. Data for the mlh1 rad18 strain (AID 175); conditions: S. cerevisiae mlh1 rad18 strain growth inhibition; at 50.0 µM; stronger effect = higher value
Outline: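 Yeast w/ defined DNA-repair lesions; compound exposure; growth vs vehicle controls → % inhibition.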

Measured: growth inhibition

CSc1nc2cc(S(=O)(=O)N3CCCCC3)ccc2s1
inactive: [1] -34.5% | [2] -21.8% | [3] -25.5% | [4] -52.6% | [5] -89.3% | [6] -7%

O=S(=O)(c1ccccc1)N1N=C2c3ccccc3CCC[C@H]2C1c1ccccc1 (stereo partly specified)
inactive: [1] 51.1% | [2] -16.4% | [3] -12.7% | [4] -49.7% | [5] 4.85% | [6] 4.85%

CCN(CC)CN(CC)CC
inactive: [1] 13.7% | [2] -9.2% | [3] 7.6% | [4] 21.4% | [5] 10.9% | [6] 9.25%

CCOC(=O)CN(c1c(C)cc(C)c(N(CC(=O)OCC)S(=O)(=O)c2ccccc2)c1C)S(=O)(=O)c1ccccc1
inactive: [1] 40.5% | [2] 8.95% | [3] 24.8% | [4] -9.2% | [5] 4.5% | [6] 19.9%

CCOC(OCC)c1ccccc1C
inactive: [1] 27.9% | [2] 9.3% | [3] 8.25% | [4] -36.5% | [5] 15.2% | [6] 20.4%

CC(C)(O)/C(=N/O)c1ccc(-c2ccccc2)cc1
inactive: [1] -4.05% | [2] -18.3% | [3] 0.35% | [4] -16.1% | [5] 9.35% | [6] 10.8%

CC(C)(C)[N]=[V]([Cl])([Cl])[Cl]
inactive: [1] 3.65% | [2] -0.65% | [3] -7.3% | [4] -6.35% | [5] -10.6% | [6] -10.1%

COc1c(NC(=O)c2ccc([N+](=O)[O-])cc2)cccc1[N+](=O)[O-]
inactive: [1] 0.45% | [2] 14.3% | [3] 5.1% | [4] -0.2% | [5] 32.2% | [6] 20.4%

O=C(NC1CC12c1ccccc1-c1ccccc12)Oc1ccc2ccccc2c1 (stereo unspecified)
inactive: [1] 68.4% | [2] 18.8% | [3] 60.9% | [4] 45.8% | [5] 55.2% | [6] 57.4%

O=C(Nc1ccccc1Cl)Oc1ccc(Cl)cc1Cl
inactive: [1] 3.5% | [2] 20.1% | [3] 7.4% | [4] -15.1% | [5] -6.05% | [6] -9.45%

N#CC1(C#N)C(c2ccccc2)C=CC12OCCCO2 (stereo unspecified)
inactive: [1] 10.9% | [2] 6.75% | [3] 3.9% | [4] 32% | [5] -5.3% | [6] 23.2%

CC1CCC(CCBr)CC1 (stereo unspecified)
inactive: [1] 5.8% | [2] -9.9% | [3] 5.15% | [4] -3.15% | [5] 0.9% | [6] 2.25%

CCc1nnc(-c2nsc3ccccc23)s1
inactive: [1] 38.5% | [2] -22.9% | [3] 6.4% | [4] -12.8% | [5] 15.8% | [6] 23.3%

Cc1cc(C)nc(NS(=O)(=O)c2ccc(Nc3c4ccc(Cl)cc4nc4c(C(=O)NCCN(C)C)cccc34)cc2)n1
inactive: [1] 0% | [2] 13.8% | [3] -5.05% | [4] 1.4% | [5] 30.8% | [6] 6.95%

CCN(CC)c1ccc2cc(-c3nc4ccccc4s3)c(=O)oc2c1
inactive: [1] 12.4% | [2] -18.1% | [3] -9.5% | [4] -3.05% | [5] -11.5% | [6] 4.8%

COc1cc([N+](=O)[O-])ccc1NC(=O)C(Br)C(Br)c1ccccc1 (stereo unspecified)
inactive: [1] 11.7% | [2] -5.9% | [3] 10.6% | [4] -1.4% | [5] 12.5% | [6] 15.6%

Cc1nc(C)c(C(=O)NN)cc1C(=O)NN
inactive: [1] 9.05% | [2] -3.7% | [3] -4.6% | [4] 7.45% | [5] -0.7% | [6] -14.7%

CCCCC(CCC)OC(=O)Nc1cccc2ccccc12 (stereo unspecified)
inactive: [1] 35.1% | [2] 0.35% | [3] 3.35% | [4] -16.1% | [5] -0.15% | [6] 40%

CC(C)(C)c1ccc(SC(=O)NCCCl)cc1
inactive: [1] -1.55% | [2] 23.9% | [3] 14.2% | [4] -31.1% | [5] -5.4% | [6] -11.2%

O=C(NCC(O)CNC(=O)C(F)(F)F)C(F)(F)F
inactive: [1] 5.2% | [2] 7.75% | [3] 8.75% | [4] 28.4% | [5] 14.4% | [6] -27.2%

CCc1c(C)c(C#N)c(=S)n(C2OC(COC(C)=O)C(OC(C)=O)C(OC(C)=O)C2OC(C)=O)c1-c1ccccc1 (stereo unspecified)
inactive: [1] 2.55% | [2] 13.1% | [3] 37.6% | [4] 8.25% | [5] 11.1% | [6] 13.6%

CCOC(=O)N1CCN(c2c(N)nc(C)[nH]c2=O)CC1
inactive: [1] -49.6% | [2] -20.9% | [3] -55.3% | [4] -14.8% | [5] 19.1% | [6] -58.5%

COc1ccc(CCc2ccc(Cl)cc2)cc1
inactive: [1] 6.35% | [2] 6.3% | [3] -5.9% | [4] 15.5% | [5] -17.6% | [6] -4.5%

CC(=O)Nc1ccccc1/C=C\c1ccccn1
inactive: [1] -21.6% | [2] -9.85% | [3] -15.5% | [4] 1.25% | [5] -5.1% | [6] -11.7%

CC(C)=CCC(C)c1ccncc1 (stereo unspecified)
inactive: [1] 1.9% | [2] -9.15% | [3] 9.45% | [4] -9.05% | [5] 15% | [6] 7.4%

COc1cccc(C2c3cc4c(cc3OC(N3CCCC3)C2C)OCO4)c1O (stereo unspecified)
inactive: [1] 13.6% | [2] -18.6% | [3] 3.3% | [4] -19.8% | [5] 12.3% | [6] -11.1%

N#C/C(N)=C(\C#N)N=CN
inactive: [1] -5.5% | [2] 5.5% | [3] -7.1% | [4] 34% | [5] -22.3% | [6] -27.9%

C=CCOC(=O)Nc1ccc(C)c(NC(=O)OCC=C)c1
inactive: [1] -28.3% | [2] -45% | [3] -9.1% | [4] -25.5% | [5] -12.6% | [6] -33.1%

N#CC1CCCCC(=O)N1 (stereo unspecified)
inactive: [1] 3.55% | [2] 2.2% | [3] -2.05% | [4] -3.6% | [5] -1.2% | [6] -1.55%

O=C(OCC1OC(C2N(c3ccccc3)CCN2c2ccccc2)C(OC(=O)c2ccccc2)C1OC(=O)c1ccccc1)c1ccccc1 (stereo unspecified)
inactive: [1] 0.85% | [2] 6.5% | [3] -26.4% | [4] -7.45% | [5] -11.9% | [6] 9.7%

OC1CC=CC1
inactive: [1] 2.45% | [2] -3.5% | [3] -4.6% | [4] 0.35% | [5] 8.25% | [6] -12.8%

Nc1ccc2c(c1)C1C(C3C2C2(Cl)C(Cl)=C(Cl)C3(Cl)C2(Cl)Cl)C2(Cl)C(Cl)=C(Cl)C1(Cl)C2(Cl)Cl (stereo unspecified)
inactive: [1] 33.6% | [2] 24.9% | [3] 21.9% | [4] 24.1% | [5] 50.1% | [6] 39.5%

COc1ccc(C(c2c(O)c3ccccc3n(C)c2=O)c2c(O)c3ccccc3n(C)c2=O)cc1
inactive: [1] -39% | [2] -19.3% | [3] -25.9% | [4] -33.5% | [5] 1.1% | [6] -35.1%

COc1ccc2nc3cc(Cl)ccc3c(NCCNCC(C)(C)O)c2c1
inactive: [1] 23.4% | [2] 15.8% | [3] 18.5% | [4] 63.8% | [5] 27.1% | [6] 22.1%

CC(=O)N(C(=O)CC(=O)NN)c1ccc(Cl)cc1
inactive: [1] -19.1% | [2] -21.3% | [3] 3.65% | [4] 26.3% | [5] 6.95% | [6] 26%

O=c1nc(Oc2ccccc2)nc2c3ccccc3ccn12
inactive: [1] -5.4% | [2] 16.1% | [3] 11.9% | [4] -9.9% | [5] 18.8% | [6] 24.4%

Cn1c(C=O)cc2c(Cl)nccc21
inactive: [1] -35.5% | [2] -17.4% | [3] -11.8% | [4] -54.9% | [5] -10.1% | [6] -1.15%

CCCC(O)C(C)N (stereo unspecified)
inactive: [1] 4.3% | [2] -3.1% | [3] -2.9% | [4] -0.2% | [5] -2.25% | [6] -3.15%

O=[N+]([O-])c1cccc(S(=O)(=O)SSS(=O)(=O)c2cccc([N+](=O)[O-])c2)c1
inactive: [1] 16.6% | [2] 18.1% | [3] 55.9% | [4] 20.8% | [5] 5.75% | [6] 28.2%

O=C1c2ccccc2C(=O)N1CCS(=O)(=O)CCS(=O)(=O)CCN1C(=O)c2ccccc2C1=O
inactive: [1] -0.1% | [2] 4.95% | [3] -14.9% | [4] -37.5% | [5] -0.95% | [6] 4.5%

O=C1C/C(=C\c2cccc([N+](=O)[O-])c2)C(=O)N1
inactive: [1] 9.7% | [2] 11.3% | [3] -5.4% | [4] -11.3% | [5] -2.8% | [6] -3.2%
